# A number with no mark means an inactive call.
# System: Vero E6 infected with SARS-CoV-2
# Assay: inhibition of SARS-CoV-2 cytopathic effect; higher = more antiviral protection, active = above 15
# Conditions: 48 h
SMILES,inhibition of SARS-CoV-2 cytopathic effect (1 nM),inhibition of SARS-CoV-2 cytopathic effect (8.33 nM),inhibition of SARS-CoV-2 cytopathic effect (100 nM),inhibition of SARS-CoV-2 cytopathic effect (833.33 nM),inhibition of SARS-CoV-2 cytopathic effect (10000 nM)
CC1(C)CCC(C)(C)c2c1cc(C(=O)Nc1cc(F)c(C(=O)O)c(F)c1)c(O)c2Cl,-1.01%,-0.71%,0.11%,2.72%,3.26%
CC1=NN(c2ccccc2)C(=O)C1 [edaravone],1.36%,0.66%,-0.76%,0.1%,3.57%
C=C[C@H]1CN2CC[C@H]1C[C@H]2[C@H](O)c1ccnc2ccccc12 [cinchonidine],-0.165%,2.44%,2.67%,3.6%,2.49%
O=C(O)CCCCCCNC1c2ccccc2CCc2ccccc21 [amineptine],-0.8%,-0.3%,-1.15%,-1.42%,-0.04%
Cn1nc(-c2ccc(C(F)(F)F)cc2)nc2c(=O)n(C)c(=O)nc1-2 [walrycin-B],-1.05%,-0.74%,1.15%,12.5%,-12.8%
CC(Cc1ccc(O)cc1)NCC(O)c1cc(O)cc(O)c1 (stereo not given) [fenoterol],2.01%,0.82%,2.19%,2.52%,0.86%
NS(=O)(=O)c1cc(Cl)c(Cl)c(S(N)(=O)=O)c1 [diclofenamide],-2.99%,-2.1%,-3.44%,0.21%,-2.7%
CCCN(C/C=C/I)C1CCc2cccc(O)c2C1 (stereo not given) [8-hydroxy-PIPAT],3.48%,1.88%,3.63%,3.07%,-2.66%
CC1Cc2ccccc2N1NC(=O)c1ccc(Cl)c(S(N)(=O)=O)c1 (stereo not given) [indapamide],0.88%,2.8%,0.11%,1.3%,1.05%
CC(=O)OCC(=O)[C@@]1(O)CC[C@H]2[C@@H]3CCC4=CC(=O)CC[C@]4(C)[C@H]3C(=O)C[C@@]21C [cortisone-acetate],-0.91%,-1.31%,-1.03%,0.49%,0.27%
CC(=O)O[C@H]1CC[C@@]2(C)C(=CC[C@@H]3[C@@H]2CC[C@]2(C)C(c4cccnc4)=CC[C@@H]32)C1 [abiraterone-acetate],-0.73%,0.99%,-0.37%,-1.43%,-0.75%
Cc1cccc(/C=N/Nc2cc(N3CCOCC3)n3nc(-c4ccncc4)cc3n2)c1,1.37%,4.2%,27.3% (active),19% (active),13.2%
COc1ccn2ncc(-c3nc4[nH]nc(NC(=O)c5ccc(F)cc5)c4cc3F)c2c1,1.72%,-0.95%,0.38%,-3.07%,-6.79%
CO[C@H]1CC[C@H](N(c2cc(C3=CCCCC3)sc2C(=O)O)C(=O)[C@H]2CC[C@H](C)CC2)CC1,0.5%,0.07%,-0.07%,0.31%,0.21%
CC1(C)O[C@@H]2C[C@H]3[C@@H]4CCC5=CC(=O)C=C[C@]5(C)[C@@]4(F)[C@@H](O)C[C@]3(C)[C@]2(C(=O)CO)O1,0.1%,-0.04%,1.38%,1.4%,-0.1%
CC[C@H](C)n1cc(C)c2c(C(=O)NCc3c(C)cc(C)[nH]c3=O)cc(-c3ccc(N4CCNCC4)nc3)cc21,1.2%,2.76%,2.26%,1.5%,-4.63%
CCCC(=O)O[C@]1(C(=O)CO)CC[C@H]2[C@@H]3CCC4=CC(=O)CC[C@]4(C)[C@H]3[C@@H](O)C[C@@]21C [hydrocortisone-butyrate],-1.77%,1.01%,3.36%,5.42%,0.11%
COc1cc(NC(C)CCCN)c2ncccc2c1 (stereo not given) [primaquine],1.68%,2.25%,0.83%,1.27%,3.23%
COc1c2occc2c(OC)c2c(=O)cc(C)oc12 [khellin],3.97%,-0.75%,-0.95%,-3.54%,-0.89%

SMILES,inhibition of SARS-CoV-2 cytopathic effect (1 nM),inhibition of SARS-CoV-2 cytopathic effect (8.33 nM),inhibition of SARS-CoV-2 cytopathic effect (100 nM),inhibition of SARS-CoV-2 cytopathic effect (833.33 nM),inhibition of SARS-CoV-2 cytopathic effect (10000 nM)
Cc1ccc(/C(=C\CN2CCCC2)c2cccc(/C=C/C(=O)O)n2)cc1 [acrivastine],0.5%,-0.13%,0.75%,6.14%,1.35%
CC(C)C[C@@H](NC(=O)[C@H](Cc1ccccc1)NC(=O)CNC(=O)[C@@H](C)NC(=O)[C@@H](N)Cc1ccc(O)cc1)C(=O)O,-0.21%,3.3%,1.72%,2.13%,0%
CCN(CC)CCNC(=O)c1c(C)[nH]c(/C=C2\C(=O)Nc3ccc(F)cc32)c1C [sunitinib],0.55%,-1.31%,2.08%,-2.15%,30.3% (active)
O=C(O)CCCc1c[nH]c2ccccc12 [3-indolebutyric-acid],-1.83%,-1.26%,0.03%,-3.61%,-2.44%
CO/N=C(\C(=O)N[C@@H]1C(=O)N2C(C(=O)[O-])=C(C[N+]3(C)CCCC3)CS[C@H]12)c1csc(N)n1 [cefepime],0.86%,1.89%,2.66%,3.19%,1.42%
CCCCCCCCCCCCc1ccc(S(=O)(=O)Nc2nncs2)cc1,-0.85%,0.48%,-0.22%,-2.3%,-0.65%
CN(C)CC[C@@]1(c2ccc(Cl)cc2)Cc2ccccc2C(=O)O1 (racemic),-1.76%,-2.36%,-1.71%,-2.86%,-3.54%
CNCCC(Oc1ccc(C(F)(F)F)cc1)c1ccccc1 (stereo not given) [fluoxetine],-10.3%,0.27%,-2.53%,-3.36%,-9.56%
CC(C)(C(=O)O)c1ccc(C(O)CCCN2CCC(C(O)(c3ccccc3)c3ccccc3)CC2)cc1 (stereo not given) [fexofenadine],0.81%,-0.73%,-0.49%,1.17%,2.18%
CN(C(=O)c1ccc(F)cc1C(F)(F)F)C1CCN(c2nnc(-c3ccnn3C)c3ccccc23)CC1 [taladegib],0.16%,-6.09%,-5.17%,-5.9%,-5.54%
CCN(CC)CC1CCCCN1CC(=O)N1c2ccccc2C(=O)Nc2cccnc21 (stereo not given) [otenzepad],2.23%,3.08%,-0.68%,5.55%,0.04%
CC(=O)Nc1ccccc1 [acetanilide],-1.3%,2.8%,1.67%,1.23%,0.69%
CN(C)CCOc1cc(-c2cn[nH]c2)ccc1NC(=O)C1COc2ccccc2O1 (stereo not given),-1.4%,1.35%,0.53%,-5.69%,-6.4%
C[C@@H](CN1CCC(Cc2ccccc2)CC1)[C@@H](O)c1ccc(O)cc1,-1.15%,-0.92%,-0.78%,-2.61%,-5.49%
CC(C)Cc1ccc([C@@H](C)C(=O)NS(C)(=O)=O)cc1 [reparixin],2.11%,3.05%,3.66%,0.65%,4.19%
Nc1cccc(-c2cc3c(Oc4cccc(O)c4)ncnc3[nH]2)c1,4.09%,0.18%,-2.41%,-3.87%,-11.4%
CC(=O)Nc1cccc(O)c1 [metacetamol],1.03%,5.41%,3.07%,4.81%,4.76%
CCCCc1ccc(NS(=O)(=O)c2ccc(F)cc2)cc1,-1.42%,-2.12%,-1.58%,-3.93%,-1.95%

# Source: the supplement of paper PMC13380429
